Experimental data published in PubChem BioAssay (NCATS).
Several values for one entry are separate records, joined by “and”; a condition that tells them apart may be missing. Equal values may be shown once. Records with an inconclusive call do not appear. More than one record can exist for a structure, and the calls need not agree. Activity calls are given as the source filed them. Calls come from the whole dose curve; as a rule, active = well fitted curve in the direction sought with a large enough effect; inconclusive = small, poorly fitted or top-dose-only effect, or another doubt; inactive = no such curve, though single readings can be large; an effect the other way counts as inactive or inconclusive.

Assay: Identifying Small Molecule Inhibitors of Pancreatic Cancer Stem Cells (SN12C, Adherent) (AID 1259358);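 note: cell survival measured after 48 h of compound exposure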
Conditions: viability/growth inhibition; series mostly up to 46.1 µM; viability (percent of control): at the top concentration
In short: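 After a 4 h attachment period, compounds were pinned into wells and cultures held 48 h under standard incubator conditions. Viability was then measured as CellTiter-Glo luminescence following 10 min at room temperature.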
Potency is the fitted concentration of half-maximal effect.

| SMILES | Potency | viability (percent of control) |
| --- | --- | --- |
| CN1CC[C@@H](c2c(O)cc(O)c3c(=O)cc(-c4ccccc4Cl)oc23)[C@@H](O)C1 | 0.187 µM (active) | – |
| COC(=O)[C@]12CCC(C)(C)C[C@@H]1[C@@H]1C(=O)C=C3[C@@]4(C)C=C(C#N)C(=O)C(C)(C)[C@@H]4CC[C@@]3(C)[C@]1(C)CC2 | 2.64 µM (active) | – |
| CC(C)(O)CCc1ccc(OCc2cc(-c3cccc(OC(F)F)c3)c3ncccc3c2)cc1 | – | 100% (inactive) |

Assay: P-glycoprotein substrates identified in KB-8-5-11 adenocarcinoma cell line, qHTS therapeutic library screen (AID 1346987); note: nearly all actives have a fitted effect of over 65% in size; for activity change, negative = cytotoxicity: % is set by controls: 0 for no effect and ±100 for the full control effect
Conditions: KB-8-5-11 (P-gp overexpressing) viability, CellTiter-Glo, 72 h; series mostly up to 44.5 µM; activity change, negative = cytotoxicity: at the top concentration; outcome: at the top concentration
In short: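 KB-8-5-11: colchicine-selected sub-line of KB-3-1 over-expressing P-gp; assay medium lacked colchicine. 72 h drug exposure at 37 degree C, CellTiter-Glo.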

| SMILES | Potency | activity change, negative = cytotoxicity |
| --- | --- | --- |
| Cc1cc(N2CCOCC2)cc2[nH]c(-c3c(NC[C@@H](O)c4cccc(Cl)c4)cc[nH]c3=O)nc12 | 14.8 µM (active) and 18.4 µM (active) | – |
| CNC(=O)c1ccc(-c2cnc3ncc(Cc4ccc5ncccc5c4)n3n2)cc1F | inactive | – |
| C=CC(=O)Nc1cccc(Oc2nc(Nc3ccc(N4CCN(C)CC4)cc3)ncc2Cl)c1 | 3.32 µM (active) and 7.31 µM (active) | – |
| O=C(Cc1ccc(-c2ccc(OCCN3CCOCC3)cc2)cn1)NCc1ccccc1 | 18.7 nM (active) and 580 nM (active) | – |
| COc1cccc2c(NCc3ccccc3)nc(-n3c(N)nc4ccccc43)nc12 | – | 3.49% (inactive) |
| Nc1ncnc2c1c(-c1cccc(OCc3ccccc3)c1)cn2C1CC(CN2CCCC2)C1 (configuration not stated) | 16.6 µM (active) and 6.51 µM (active) | – |
| Cc1c(CN2CCN(S(C)(=O)=O)CC2)sc2c(N3CCOCC3)nc(-c3cnc(N)nc3)nc12 | 41.8 nM (active) and 291 nM (active) | – |
| O=C1CCC[C@@H]2[C@H]3CCC[N+]4([O-])CCC[C@@H](CN12)[C@@H]34 (some centres not stated) | inactive | – |
| NC(=O)c1cccc2cn(-c3ccc([C@@H]4CCCNC4)cc3)nc12 | inactive | – |
| COc1cccc(Nc2c(C(N)=O)cnc3c(C)cc(S(=O)(=O)c4cccc(C(=O)N(C)C)c4)cc23)c1 | inactive | – |
| O=c1c2ccccc2nc2n1CCc1c-2[nH]c2ccccc12 | inactive | – |
| COC(=O)C1=C(C)NC(C)=C(C(=O)OCCN2CCN(C(c3ccccc3)c3ccccc3)CC2)C1c1cccc([N+](=O)[O-])c1 (configuration not stated) | 20.6 µM (active) and inactive | – |
| CN(C)Cc1c(C(=O)NCCOc2ccc(C(=O)NO)cc2)oc2ccccc12 | 7.43 µM (active) and 4.61 µM (active) | – |
| CCN(CC)CCNC(=O)c1ccc2nc(-c3ccccc3)c(-c3ccc(CN4CCC(n5c(=O)[nH]c6ccccc65)CC4)cc3)nc2c1 | 3720 nM (active) | – |
| COc1ccc2c(OCc3nnc4ccc(-c5ccccc5)nn34)ccnc2c1 | inactive | – |
| Nc1ncnc2c1c(-c1cnc3[nH]ccc3c1)nn2C1CCCC1 | 590 nM (active) and 2.06 µM (active) | – |
| CC(C)c1cc(-c2n[nH]c(=O)n2-c2ccc3c(ccn3C)c2)c(O)cc1O | 93.5 nM (active) | – |
| COc1cc(Nc2ncc(F)c(Nc3ccc4c(n3)N(COP(=O)(O)O)C(=O)C(C)(C)O4)n2)cc(OC)c1OC | 1.66 µM (active) and 2.31 µM (active) and 13 µM (active) | – |
| CC[C@@]1(O)C(=O)OCc2c1cc1n(c2=O)Cc2cc3cc(O)ccc3nc2-1 | 1.16 µM (active) and 1.05 µM (active) | – |
| Cc1ccc2nc(NC(=O)CSc3nc4c(c(=O)n3-c3ccccc3)SCC4)sc2c1 | – | -5.47% (inactive) |
| CN1CCN(Cc2ccc(NC(=O)Nc3ccc(Oc4cc(NC(=O)C5CC5)ncn4)cc3)cc2C(F)(F)F)CC1 | 5800 nM (active) | – |
| COc1ccc(C(=O)CC2(O)C(=O)Nc3c(Cl)ccc(Cl)c32)cc1 (configuration not stated) | 2.64 µM (active) and 1.16 µM (active) | – |
| CN1CC[C@@H](c2c(O)cc(O)c3c(=O)cc(-c4ccccc4Cl)oc23)[C@@H](O)C1 | 209 nM (active) | – |
| CC1(C)CC(=O)c2c(C(F)(F)F)nn(-c3ccc(C(N)=O)c(NC4CCC(OC(=O)CN)CC4)c3)c2C1 (configuration not stated) | 662 nM (active) and 820 nM (active) | – |
| COC(=O)[C@]12CCC(C)(C)C[C@@H]1[C@@H]1C(=O)C=C3[C@@]4(C)C=C(C#N)C(=O)C(C)(C)[C@@H]4CC[C@@]3(C)[C@]1(C)CC2 | 743 nM (active) | – |
| O=C(CCCCCCC(=O)Nc1ccc([C@H]2O[C@@H](CSc3nc(-c4ccccc4)c(-c4ccccc4)o3)C[C@@H](c3ccc(CO)cc3)O2)cc1)NO | 11.8 µM (active) and inactive | – |
| OCc1ccc(-c2ccc(-c3ccc(CO)s3)o2)s1 | inactive and 3.17 µM (active) | – |
| Cc1coc2c1C(=O)C(=O)c1c-2ccc2c1CCCC2(C)C | inactive and 9.2 µM (active) | – |
| COc1ccc(-n2nc(C(N)=O)c3c2C(=O)N(c2ccc(N4CCCCC4=O)cc2)CC3)cc1 | inactive | – |

Assay: NS1 protein of Zika virus - qHTS assay to identify small molecule inhibitors in human HEK 293 cells (AID 1347053); note: nearly all actives have a fitted effect of over 55% in size;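 for activity change, negative = inhibition: plate controls were infected untreated cells for no effect and uninfected cells for full effect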
Conditions: HEK293 ZIKV MR766 infection, NS1 TR-FRET, 24 h; series mostly up to 46.1 µM; activity change, negative = inhibition: at the top concentration
In short: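 Inhibition of NS1 expression was scored in HEK 293 cells given compound 1 h ahead of MR766 virus (MOI = 0.5). Following 24 h at 37 C, two anti-NS1 antibodies generated a TR-FRET signal, scaled between uninfected and infected controls.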

| SMILES | activity change, negative = inhibition | Potency |
| --- | --- | --- |
| COc1cc2c(NC3CCN(C(C)C)CC3)nc(C3CCCCC3)nc2cc1OCCCN1CCCC1 | 6.19% (inactive) | – |
| CNC(=O)c1ccc(-c2cnc3ncc(Cc4ccc5ncccc5c4)n3n2)cc1F | -0.424% (inactive) | – |
| C=CC(=O)Nc1cccc(Oc2nc(Nc3ccc(N4CCN(C)CC4)cc3)ncc2Cl)c1 | – | 13.2 µM (active) |
| O=C(Cc1ccc(-c2ccc(OCCN3CCOCC3)cc2)cn1)NCc1ccccc1 | – | 0.0743 µM (active) |
| Clc1cccc(-n2nnnc2NCc2ccccc2Oc2ccccn2)c1Cl | 5.02% (inactive) | – |
| COc1cccc2c(NCc3ccccc3)nc(-n3c(N)nc4ccccc43)nc12 | – | 9.35 µM (active) |
| Nc1ncnc2c1c(-c1cccc(OCc3ccccc3)c1)cn2C1CC(CN2CCCC2)C1 (configuration not stated) | -11.6% (inactive) | – |
| O=C1CCC[C@@H]2[C@H]3CCC[N+]4([O-])CCC[C@@H](CN12)[C@@H]34 (some centres not stated) | -8.29% (inactive) | – |
| NC(=O)c1cccc2cn(-c3ccc([C@@H]4CCCNC4)cc3)nc12 | – | 11.8 µM (active) |
| COc1cccc(Nc2c(C(N)=O)cnc3c(C)cc(S(=O)(=O)c4cccc(C(=O)N(C)C)c4)cc23)c1 | 3.79% [at 20.1 µM] (inactive) | – |
| O=c1c2ccccc2nc2n1CCc1c-2[nH]c2ccccc12 | 7.25% (inactive) | – |
| CN(C)Cc1c(C(=O)NCCOc2ccc(C(=O)NO)cc2)oc2ccccc12 | -2.44% (inactive) | – |
| CCN(CC)CCNC(=O)c1ccc2nc(-c3ccccc3)c(-c3ccc(CN4CCC(n5c(=O)[nH]c6ccccc65)CC4)cc3)nc2c1 | – | 3.32 µM (active) |
| COc1ccc2c(OCc3nnc4ccc(-c5ccccc5)nn34)ccnc2c1 | 20.2% (inactive) | – |
| Nc1ncnc2c1c(-c1cnc3[nH]ccc3c1)nn2C1CCCC1 | – | 16.6 µM (active) |
| CC(C)c1cc(-c2n[nH]c(=O)n2-c2ccc3c(ccn3C)c2)c(O)cc1O | -4.32% (inactive) | – |
| COc1cc2c(cc1-c1c(C)noc1C)ncc1[nH]c(=O)n([C@H](C)c3ccccn3)c12 | 5.37% (inactive) | – |
| COc1cc(Nc2ncc(F)c(Nc3ccc4c(n3)N(COP(=O)(O)O)C(=O)C(C)(C)O4)n2)cc(OC)c1OC | -0.548% (inactive) | – |
| CC[C@@]1(O)C(=O)OCc2c1cc1n(c2=O)Cc2cc3cc(O)ccc3nc2-1 | – | 0.0332 µM (active) |
| Cc1ccc2nc(NC(=O)CSc3nc4c(c(=O)n3-c3ccccc3)SCC4)sc2c1 | -4.35% (inactive) | – |
| CN1CCN(Cc2ccc(NC(=O)Nc3ccc(Oc4cc(NC(=O)C5CC5)ncn4)cc3)cc2C(F)(F)F)CC1 | – | 1.18 µM (active) |
| COc1ccc(C(=O)CC2(O)C(=O)Nc3c(Cl)ccc(Cl)c32)cc1 (configuration not stated) | – | 1.05 µM (active) |
| CN1CC[C@@H](c2c(O)cc(O)c3c(=O)cc(-c4ccccc4Cl)oc23)[C@@H](O)C1 | – | 0.833 µM (active) |
| COC(=O)[C@]12CCC(C)(C)C[C@@H]1[C@@H]1C(=O)C=C3[C@@]4(C)C=C(C#N)C(=O)C(C)(C)[C@@H]4CC[C@@]3(C)[C@]1(C)CC2 | – | 1.32 µM (active) |
| O=C(CCCCCCC(=O)Nc1ccc([C@H]2O[C@@H](CSc3nc(-c4ccccc4)c(-c4ccccc4)o3)C[C@@H](c3ccc(CO)cc3)O2)cc1)NO | 12% (inactive) | – |
| COc1cccc(-c2ccc(NC(=O)C3=C(C(=O)O)CCC3)c(F)c2)c1 | – | 2.09 µM (active) |
| CCc1cc2c(cc1N1CCC(N3CCOCC3)CC1)C(C)(C)c1[nH]c3cc(C#N)ccc3c1C2=O | -12% (inactive) | – |
| OCc1ccc(-c2ccc(-c3ccc(CO)s3)o2)s1 | 12.6% (inactive) | – |
| Cc1coc2c1C(=O)C(=O)c1c-2ccc2c1CCCC2(C)C | 2.21% (inactive) | – |
| COc1ccc(-n2nc(C(N)=O)c3c2C(=O)N(c2ccc(N4CCCCC4=O)cc2)CC3)cc1 | 3.63% (inactive) | – |
